PubChem BioAssay AID1159580 (chemical genetic matrix, 2015)
Screen size: about 5,500 compounds; about 2,000 (36%) were called active. Inconclusive results (about 18%) are left out. Cut-off read from the data, not from the text of the source: active = normalized growth mostly below about 0.91 (no sharp cut-off); inconclusive = no clear call, values can overlap the other calls; inactive = mostly above about 0.92. The list shows a part of the results.

Test: chemical genetic growth profiling, strain panel (AID 1159580);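 note: tested at 20 µM; growth read once vehicle control cultures reached saturation at 30 °C; 1 = growth at the plate median or of vehicle wells; lower values mean less growth of the strain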
Conditions: growth OD

Measured: normalized growth

O=C(Cn1ccnc1[N+](=O)[O-])NCCO
inactive: S. cerevisiae deletion strains, locus YJR075W, strain HOC1, stronger effect = lower value 1 | S. cerevisiae deletion strains, locus YKL009W, strain mrt4, stronger effect = lower value 1.03 | S. cerevisiae deletion strains, locus YKL068W, stronger effect = lower value 1.02 | S. cerevisiae deletion strains, locus YKL085W, strain MDH1 (second series), stronger effect = lower value 1.03 | S. cerevisiae deletion strains, locus YKL085W, strain MDH1, stronger effect = lower value 1.03 | S. cerevisiae deletion strains, locus YKL160W, strain elf1, stronger effect = lower value 1.02 | S. cerevisiae deletion strains, locus YKL190W, strain CNB1, stronger effect = lower value 1.01 | S. cerevisiae deletion strains, locus YKR001C, strain vps1, stronger effect = lower value 1.01 | S. cerevisiae deletion strains, locus YKR026C, strain gcn3, stronger effect = lower value 1.01 | S. cerevisiae deletion strains, locus YKR091W, strain srl3, stronger effect = lower value 1.01 | S. cerevisiae deletion strains, locus YLL001W, strain dnm1, stronger effect = lower value 1.01 | S. cerevisiae deletion strains, locus YLL026W, stronger effect = lower value 1.01 | S. cerevisiae deletion strains, locus YLL041C, strain sdh2, stronger effect = lower value 1.01 | S. cerevisiae deletion strains, locus YLR027C, strain aat2, stronger effect = lower value 1.01 | S. cerevisiae deletion strains, locus YLR039C, strain RIC1, stronger effect = lower value 1.08 | S. cerevisiae deletion strains, locus YLR058C, strain SHM2, stronger effect = lower value 1.01 | S. cerevisiae deletion strains, locus YLR102C, strain apc9, stronger effect = lower value 1.01 | S. cerevisiae deletion strains, locus YLR113W, strain HOG1, stronger effect = lower value 0.988 | S. cerevisiae deletion strains, locus YLR221C, strain rsa3, stronger effect = lower value 1.02 | S. cerevisiae deletion strains, locus YLR258W, strain gsy2, stronger effect = lower value 1.02 | S. cerevisiae deletion strains, locus YLR262C, strain YPT6 (second series), stronger effect = lower value 1.02 | S. cerevisiae deletion strains, locus YLR262C, strain YPT6, stronger effect = lower value 1.07 | S. cerevisiae deletion strains, locus YLR268W, strain sec22, stronger effect = lower value 0.981 | S. cerevisiae deletion strains, locus YLR320W, strain mms22, stronger effect = lower value 1.03 | S. cerevisiae deletion strains, locus YLR330W, strain CHS5, stronger effect = lower value 1 | S. cerevisiae deletion strains, locus YLR342W, strain FKS1 (second series), stronger effect = lower value 1.08 | S. cerevisiae deletion strains, locus YLR342W, strain FKS1, stronger effect = lower value 1.02 | S. cerevisiae deletion strains, locus YLR357W, strain rsc2, stronger effect = lower value 1.01 | S. cerevisiae deletion strains, locus YLR370C, strain arc18, stronger effect = lower value 1.02 | S. cerevisiae deletion strains, locus YLR371W, strain rom2, stronger effect = lower value 1.01 | S. cerevisiae deletion strains, locus YLR384C, strain iki3, stronger effect = lower value 1.03 | S. cerevisiae deletion strains, locus YLR418C, strain cdc73, stronger effect = lower value 0.95 | S. cerevisiae deletion strains, locus YML016C, strain PPZ1, stronger effect = lower value 1 | S. cerevisiae deletion strains, locus YML032C, strain rad52, stronger effect = lower value 1.02 | S. cerevisiae deletion strains, locus YML120C, strain ndi1, stronger effect = lower value 1 | S. cerevisiae deletion strains, locus YML124C, strain tub3, stronger effect = lower value 1 | S. cerevisiae deletion strains, locus YMR058W, strain fet3, stronger effect = lower value 1.01 | S. cerevisiae deletion strains, locus YMR078C, strain ctf18, stronger effect = lower value 1.01 | S. cerevisiae deletion strains, locus YMR125W, strain sto1, stronger effect = lower value 1.02 | S. cerevisiae deletion strains, locus YMR129W, stronger effect = lower value 1.02 | S. cerevisiae deletion strains, locus YMR205C, strain PFK2, stronger effect = lower value 1.03 | S. cerevisiae deletion strains, locus YMR223W, strain ubp8, stronger effect = lower value 1.02 | S. cerevisiae deletion strains, locus YMR231W, strain pep5, stronger effect = lower value 1.02 | S. cerevisiae deletion strains, locus YMR263W, strain SAP30, stronger effect = lower value 0.993 | S. cerevisiae deletion strains, locus YMR307W, strain GAS1, stronger effect = lower value 1.04 | S. cerevisiae deletion strains, locus YNL067W, strain RPL9B, stronger effect = lower value 0.988 | S. cerevisiae deletion strains, locus YNL071W, strain lat1, stronger effect = lower value 1 | S. cerevisiae deletion strains, locus YNL128W, strain TEP1, stronger effect = lower value 0.991 | S. cerevisiae deletion strains, locus YNL153C, strain GIM3, stronger effect = lower value 0.97 | S. cerevisiae deletion strains, locus YNL183C, strain NPR1, stronger effect = lower value 0.955 | S. cerevisiae deletion strains, locus YNL209W, strain ssb2, stronger effect = lower value 1.02 | S. cerevisiae deletion strains, locus YNL233W, strain BNI4, stronger effect = lower value 1 | S. cerevisiae deletion strains, locus YNL248C, strain rpa49, stronger effect = lower value 1.01 | S. cerevisiae deletion strains, locus YNL250W, strain rad50, stronger effect = lower value 0.99 | S. cerevisiae deletion strains, locus YNL271C, strain bni1, stronger effect = lower value 0.999 | S. cerevisiae deletion strains, locus YNL298W, strain CLA4, stronger effect = lower value 1.01 | S. cerevisiae deletion strains, locus YNL307C, strain MCK1, stronger effect = lower value 1.03 | S. cerevisiae deletion strains, locus YNL322C, strain KRE1 (second series), stronger effect = lower value 1.02 | S. cerevisiae deletion strains, locus YNL322C, strain KRE1, stronger effect = lower value 1.01 | S. cerevisiae deletion strains, locus YNR049C, strain mso1, stronger effect = lower value 1.01 | S. cerevisiae deletion strains, locus YNR052C, strain pop2, stronger effect = lower value 1.01 | S. cerevisiae deletion strains, locus YOL006C, strain TOP1, stronger effect = lower value 1.06 | S. cerevisiae deletion strains, locus YOL012C, strain htz1 0.906 | S. cerevisiae deletion strains, locus YOL147C, strain pex11, stronger effect = lower value 1.01 | S. cerevisiae deletion strains, locus YOR001W, strain rrp6, stronger effect = lower value 1.02 | S. cerevisiae deletion strains, locus YOR061W, strain CKA2, stronger effect = lower value 1 | S. cerevisiae deletion strains, locus YOR069W, strain VPS5, stronger effect = lower value 1.01 | S. cerevisiae deletion strains, locus YOR070C, strain gyp1, stronger effect = lower value 1.03 | S. cerevisiae deletion strains, locus YOR080W, strain dia2, stronger effect = lower value 1.01 | S. cerevisiae deletion strains, locus YOR083W, strain WHI5, stronger effect = lower value 1.02 | S. cerevisiae deletion strains, locus YOR106W, strain vam3, stronger effect = lower value 1.02 | S. cerevisiae deletion strains, locus YOR136W, strain idh2, stronger effect = lower value 1.01 | S. cerevisiae deletion strains, locus YOR144C, strain elg1, stronger effect = lower value 1.01 | S. cerevisiae deletion strains, locus YOR184W, strain ser1, stronger effect = lower value 1.05 | S. cerevisiae deletion strains, locus YOR231W, strain MKK1, stronger effect = lower value 0.986 | S. cerevisiae deletion strains, locus YOR265W, strain rbl2, stronger effect = lower value 1.03 | S. cerevisiae deletion strains, locus YOR270C, strain vph1, stronger effect = lower value 1.03 | S. cerevisiae deletion strains, locus YOR290C, strain snf2, stronger effect = lower value 1.01 | S. cerevisiae deletion strains, locus YOR316C, strain cot1, stronger effect = lower value 1 | S. cerevisiae deletion strains, locus YPL051W, strain arl3, stronger effect = lower value 1.02 | S. cerevisiae deletion strains, locus YPL055C, strain LGE1, stronger effect = lower value 0.955 | S. cerevisiae deletion strains, locus YPL078C, strain atp4, stronger effect = lower value 1.01 | S. cerevisiae deletion strains, locus YPL106C, strain sse1, stronger effect = lower value 1.02 | S. cerevisiae deletion strains, locus YPL240C, strain hsp82, stronger effect = lower value 1.01 | S. cerevisiae deletion strains, locus YPL241C, strain CIN2, stronger effect = lower value 1.01 | S. cerevisiae deletion strains, locus YPL256C, strain CLN2, stronger effect = lower value 0.977 | S. cerevisiae deletion strains, locus YPR119W, strain clb2, stronger effect = lower value 1.01 | S. cerevisiae deletion strains, locus YPR141C, strain kar3, stronger effect = lower value 1.01 | S. cerevisiae deletion strains, locus YPR163C, strain tif3, stronger effect = lower value 1.01 | S. cerevisiae deletion strains, locus YPR167C, strain met16, stronger effect = lower value 1.02 | S. cerevisiae deletion strains, strain wtn01, stronger effect = lower value 1 | S. cerevisiae strains, strain wild type, stronger effect = lower value 1.01
